The campaign covered roughly 300,000 compounds. About 3,600 (1.2%) were called active. Cut-off read from the data, not from the text of the source: active = activation above about 30% (passing the limit was not always enough); inconclusive = no clear call, values can overlap the other calls. This excerpt belongs to a sample that is enriched for actives.

A short description of this test: activation of beta-catenin signaling reporter – cell-based, plate reader, single point, primary screen (AID 743398).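 Note: 0% = neutral control wells and 100% = positive control wells.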 The note with it: Wnt/beta-catenin reporter cell assay, activator, at 9.35 µM, hits give high values.
Turning to `O=C(C(=O)N1CCC(c2ccccc2)CC1)c1ccccc1`, the activation was -2.25% (inactive).

In the case of `CC(NC(=O)COC(=O)c1cc(=O)[nH]c2ccccc12)c1ccccc1` (stereo unspecified), the activation is -11.1% (inactive).

With `Cc1ccccc1C(=O)N[C@H](C(=O)N1CCC[C@H]1C(=O)NCc1ccccc1)C(C)C`, the activation was -3.2% (inactive).

For the molecule `COc1ccc(-c2ccccc2C2Cc3nnccc3CN2C(=O)Nc2ccccc2)cc1` (stereo unspecified), the activation was -2.13% (inactive).

As for `CC1CCCCC1NC(=O)Cn1c(=O)cnc2ccccc21` (stereo unspecified), the activation was -3.58% (inactive).

Consider `Cc1ccc(S(=O)(=O)NCCC(=O)Nc2cccc(S(N)(=O)=O)c2)cc1C`, for which the activation is -1.96% (inactive).

For the molecule `COc1ccc(OC)c(CN2C(=O)CCC2(C)c2nnnn2Cc2ccccc2)c1` (stereo unspecified), the activation was -0.624% (inactive).

As for `O=C(/C=C/c1ccc(F)cc1)NCCNC(=O)/C=C/c1ccc(F)cc1`, the activation is -1.4% (inactive).

For `COc1ccc(NC(=O)C2(C)Cc3c(-c4cccc(NC(C)=O)c4)ccnc3O2)cc1OC` (stereo unspecified), the activation was -0.993% (inactive).

Regarding `COc1cccc(-c2cc3nc(NCCOc4ccccc4Cl)n(C)c(=O)c3s2)c1`, the activation was 0.348% (inactive).

Regarding `C=CCNC(=O)/C=C/c1ccc(C(C)C)cc1`, the activation is 42.6% (active).

For the molecule `CCCCc1c(-c2ccc(Cl)cc2)ncn1CCc1ccccc1OC`, the activation was -10.4% (inactive).

Regarding `Cc1ccc(N)cc1CN1CCN(c2ncc(Cc3ccccc3)cn2)CC1`, the activation was -1.28% (inactive).

`COc1cccc(NC(=O)C2(C)CCN2C(=O)CCC2CCCC2)c1` (stereo unspecified): the activation was -2.67% (inactive).

For the molecule `Cc1nn(-c2ccccc2)c(-n2cccc2)c1C(=O)O`, the activation is -0.442% (inactive).

`CC(C)c1cc(C(=O)N(C)C2CCCN(Cc3ccccc3F)C2)n(C)n1` (stereo unspecified): the activation is -4.84% (inactive).

With `C=CCN=C1NC(c2cccc(C(F)(F)F)c2)C(C(=O)OC)=C(C)N1C` (stereo unspecified), the activation was 1.05% (inactive).

In the case of `Cc1nc(NC(=O)C23CCC(C)(C(=O)O2)C3(C)C)sc1C` (stereo unspecified), the activation was -2.53% (inactive).

Turning to `Fc1ccc(-c2csc(-c3ccc(C4SCCS4)cc3)n2)cc1F`, the activation is 34% (active).

In the case of `COC(=O)[C@@]12C[C@@H](CC(=O)N3CCC(c4ccccc4)CC3)C(=O)N(Cc3ccccc3)C1=CCC(C)(C)C2`, the activation was -3.58% (inactive).

With `CC12CCC(=O)C=C1CCC1C2C(O)CC2(C)C1CCC2(O)C(O)CO` (stereo unspecified), the activation is 3.61% (inactive).

For `Cc1ccc([C@H]2N[C@]3(CCCN(Cc4ccccc4)C3=O)[C@H]3C(=O)N(Cc4ccccc4)C(=O)[C@@H]23)cc1`, the activation was -1.11% (inactive).

`COc1cccc(-c2nc3nc(C)cc(C)n3c2NC2CCCCC2)c1`: the activation is 5.8% (inactive).

In the case of `O=C(COC(=O)c1ccc(O)cc1O)c1ccc2c(c1)OCCO2`, the activation was 53.6% (active).

As to `CCCc1cc(=O)n2[nH]c(C)c(-c3ccc(Cl)cc3)c2n1`, the activation was -2.59% (inactive).

For `COCCCNC(=O)c1ccc(-c2c(C)noc2C)c2ccoc12`, the activation was 3.17% (inactive).

Regarding `O=C(CSc1cccc[n+]1[O-])c1ccc(-c2ccccc2)cc1`, the activation was 10.1% (inactive).

In the case of `COC(=O)[C@@]12C[C@@H](CC(=O)NCCCCc3ccccc3)C(=O)N(Cc3ccccc3)C1=CCC(C)(C)C2`, the activation is -3.6% (inactive).

With `O=C(NCc1ccccc1)[C@@H]1CCCN1C(=O)[C@@H](NS(=O)(=O)c1ccc(F)cc1F)C1CCCCC1`, the activation was -0.246% (inactive).

As for `CC(=O)Nc1cccc(-c2csc(Nc3cccc(C)n3)n2)c1`, the activation is 26.8% (inactive).

As to `CC(=O)Oc1ccc(Cn2c(C)c(C(=O)NCc3ccc(C#N)cc3)sc2=O)cc1`, the activation is -1.94% (inactive).

As to `CC1(C(=O)NCc2ccc3c(c2)OCO3)CCN1C(=O)Cc1cccc2ccccc12` (stereo unspecified), the activation is 12.9% (inactive).

Turning to `NC(=O)c1c(NC(=O)c2ccccc2)sc2c1CCCC2`, the activation is 1.12% (inactive).

With `COCc1cc(=O)[nH]c(-c2ccc(C(F)(F)F)cc2)n1`, the activation was -1.39% (inactive).

As to `O=C(C(=O)N1CCC(CNC(=O)c2cccnc2Cl)CC1)c1cccs1`, the activation was 2.94% (inactive).

`O=C(NC1CCCCC1)C(c1cc2ccccc2o1)n1c(=O)c(-c2ccco2)nc2ccccc21` (stereo unspecified): the activation is 2.44% (inactive).

`COc1cc2ccccc2cc1C(=O)Nc1ccccc1C`: the activation is 38.1% (active).

Take `COC(=O)C1=C(C)N(Cc2cccc(C(F)(F)F)c2)C(=NCc2ccccc2)NC1c1ccc(Cl)cc1` (stereo unspecified): the activation is -31.1% (inactive).

As for `Cc1[nH]c2ccccc2c1CC(=O)Nc1ccc(Nc2cccnc2)c(-c2cccc(Cl)c2)c1`, the activation was -2.14% (inactive).

In the case of `C=CCNC(=O)c1ccc(C)c(Br)c1`, the activation was -0.707% (inactive).

Consider `Cn1cnnc1SCC(=O)Nc1ccc(N2CCOCC2)cc1`, for which the activation is -1.68% (inactive).

Consider `O=C(O)/C=C/C(=O)Nc1ccc(F)cc1F`, for which the activation was -1.57% (inactive).

In the case of `CC(=O)c1cnc(-c2ccccc2)s1`, the activation is 2.94% (inactive).

Consider `Cn1ccc(NC(=O)Nc2ccc(Cl)cc2)n1`, for which the activation is 20.1% (inactive).

With `C=CCN=C1NC(c2ccccc2)C(C(=O)OC)=C(C)N1Cc1ccc(C(F)(F)F)cc1` (stereo unspecified), the activation is -8.4% (inactive).

With `O=C(N/N=C/c1ccc(O)cc1)/C(=C/c1ccc([N+](=O)[O-])cc1)NC(=O)c1ccccc1`, the activation was 0.356% (inactive).

Regarding `O=C(/C=C/c1cnc2ccccc2n1)NC1CCCCCC1`, the activation is 49.2% (active).

As for `COc1cccc(CNC(=O)[C@H]2CCCN2C(=O)[C@H]2CCCN2C(=O)c2cc(F)cc(F)c2)c1`, the activation is -1.85% (inactive).

As to `CSCCC(C(=O)NC(C)(C)C)n1c(-c2ccccc2)nc2ccccc21` (stereo unspecified), the activation is 2.95% (inactive).

Turning to `Cc1cc(C)nc(N2CCC(C(=O)Nc3ccc4c(c3)OCCO4)CC2)n1`, the activation was -5.24% (inactive).

Regarding `Cc1sc2ncnc(N3CCC(C(=O)Nc4nc5ccc(Cl)cc5s4)CC3)c2c1C`, the activation is 38.3% (active).

For the molecule `O=C(Nc1ccccc1)c1ccc2c(c1)OCCCO2`, the activation is 19.2% (inactive).

`Cc1cc(OCc2cc(C(=O)NCc3cc(C(C)C)no3)no2)cc(C)c1Cl`: the activation was 40.5% (active).

As for `CCOC(=O)c1cccc(NC(=O)CN2C(=O)C3CC=CCC3C2=O)c1` (stereo unspecified), the activation is 0.82% (inactive).

In the case of `Clc1cccc(Cl)c1Cn1nnc(-c2cccs2)n1`, the activation was 32.4% (active).

For the molecule `COc1cccc(-c2cc(NC(C)=O)c3ncc(-c4cccc(C(C)=O)c4)n3c2)c1`, the activation is -1.27% (inactive).

For the molecule `O=C(c1ccc(N2CCOCC2)c([N+](=O)[O-])c1)N1CCN(S(=O)(=O)c2cccs2)CC1`, the activation is 42% (active).

Consider `CS(=O)(=O)N1CCC(C(=O)N2CCN(c3ccccc3)CC2)CC1`, for which the activation was -0.44% (inactive).

As to `OC[C@@H]1CN(Cc2ccc(F)cc2)C[C@H](n2cnc3c(NC4CCCC4)ncnc32)O1`, the activation was -2.91% (inactive).

With `CCc1ccc(C2=CC(=O)CC(C)(C)C2=O)cc1`, the activation was -1.61% (inactive).

For `COc1ccc(C(O)c2nc(-c3ccc(OC)nc3)cs2)cc1` (stereo unspecified), the activation was -2.19% (inactive).

For the molecule `COc1ccc(-c2cn3cccnc3n2)cc1`, the activation is 26.2% (inactive).

Take `COc1ccc(CN2CCC(C)(Oc3cccc(F)c3)C2)c2ccccc12` (stereo unspecified): the activation is -4.58% (inactive).

On to `O=c1cc(Cn2nnc(-c3ccc(Cl)cc3)n2)nc2sccn12`, for which the activation is 3.21% (inactive).

Take `COCCCn1c(C(=O)NC2CCCCC2)cc2c(=O)n3cccc(C)c3nc21`: the activation is -1.3% (inactive).

In the case of `O=C(CSc1nc2ccc([N+](=O)[O-])cc2[nH]1)c1ccc(Cl)cc1`, the activation was -2.13% (inactive).

Take `Cn1c(=NC(=O)C2CC2)sc2cc(F)cc(F)c21`: the activation was 7.6% (inactive).

Consider `CCOc1ccc(Cl)cc1-c1cc(C(=O)NCc2cccs2)[nH]n1`, for which the activation is -2.6% (inactive).

For the molecule `CC(C)Cc1cc(C(=O)Nc2cc(Br)ccc2O)no1`, the activation is 44.3% (active).

Regarding `CC(C)Nc1ccc(-n2nc3ccccc3[n+]2[O-])cc1`, the activation is 40.2% (active).

Take `O=C(O)c1ccc2c(c1)C(=O)N(c1ccc(/C=C/C(=O)c3ccccc3)cc1)C2=O`: the activation is 31.9% (active).

As to `CC(C)(C)C1CCC(=O)N2CCC[C@]2(c2ccccc2)C1` (stereo partly specified), the activation is -2.76% (inactive).

Consider `CC1CCCN(c2cccc3c2S(=O)(=O)N(Cc2ccc(F)cc2)[C@@H](C)[C@H](c2ccccc2)O3)C1` (stereo partly specified), for which the activation was -2.02% (inactive).

As to `Cc1ccc(S(=O)(=O)NCCC(=O)Nc2ccc(C)c(Cl)c2)cc1C`, the activation is -1.93% (inactive).

As to `CN(C)c1ccc(CNC23CN4CN(CN(C4)C2)C3)cc1`, the activation is 35.9% (active).

For the molecule `CCc1nc2ccc(C(=O)Nc3ccc(OC)c(OC)c3)cn2c1N(C)C(=O)c1cccc(OC)c1`, the activation is -0.76% (inactive).

Take `Cc1ccc(C(=O)Nc2ccn(C)n2)cc1`: the activation is 55.8% (active).

On to `Clc1ccc(Nc2nc(-c3cccs3)cs2)nc1`, for which the activation was 25.2% (inactive).

As for `CCCCCCCCN1C(=O)[C@@H](CC(=O)NCc2ccc(C)o2)C[C@@]2(C(=O)OC)C1=C[C@H](C(C)(C)C)O[C@@H]2C`, the activation was -3.74% (inactive).

As to `O=C(Nc1ccc2c(c1)OCCO2)C1CCCN(c2ncccn2)C1` (stereo unspecified), the activation is 45.5% (active).

With `Cc1ccc(-c2nc3c(Cl)cc(C(F)(F)F)cn3c2Cc2cccc(Cl)c2)cc1`, the activation is -3.09% (inactive).

`Cc1c(C(=O)NCC2CCCO2)sc2nc(-c3ccccc3)cn12` (stereo unspecified): the activation was 8.78% (inactive).

As for `Cc1nn(-c2ccc([N+](=O)[O-])cc2)c(N)c1-c1ccccc1`, the activation is 37.5% (active).

Consider `CCOC(=O)C1CCCN(C(=O)c2cc(-c3cccs3)oc2C)CC1` (stereo unspecified), for which the activation is -1.53% (inactive).

For `O=C(Cc1nn[nH]n1)NCCC1=CCCCC1`, the activation was 1.57% (inactive).

Regarding `Cc1cccc(OCCC(=O)Nc2ccccc2C(N)=O)c1`, the activation is 1.98% (inactive).
